# Results taken from PubChem BioAssay AID1159580 (chemical genetic matrix, 2015).
# Values joined by “and” are separate entries in the source; they are usually repeats but may differ in a detail not shown here. Equal values may be shown once. Out of some 5,500 compounds screened, about 2,000 (36%) were called active. About 18% were inconclusive and are not listed. No stated cut-off is given here; in the data, active means normalized growth mostly below about 0.91 (no sharp cut-off); inconclusive means no clear call, values can overlap the other calls; inactive means mostly above about 0.92. The list shows a part of the results.
# Experiment: chemical genetic growth profiling, strain panel (AID 1159580);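 further: tested at 20 µM; growth read once vehicle control cultures reached saturation at 30 °C; 1 = growth at the plate median or of vehicle wells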
# Details: S. cerevisiae deletion strains, growth OD
compound,measurement,setting,value
O=c1oc2c(O)c(O)cc3c(=O)oc4c(O)c(O)cc1c4c23,normalized growth,"locus YAL013W, strain DEP1, stronger effect = lower value",0.55 (active)
same,normalized growth,"locus YAL021C, strain ccr4, stronger effect = lower value",0.352 (active)
same,normalized growth,"locus YAL026C, strain drs2, stronger effect = lower value",0.545 (active)
same,normalized growth,"locus YAL030W, strain snc1, stronger effect = lower value",0.817 (active)
same,normalized growth,"locus YBL061C, strain skt5, stronger effect = lower value",0.591 (active)
same,normalized growth,"locus YBR009C, strain hhf1, stronger effect = lower value",0.754 (active)
same,normalized growth,"locus YBR021W, strain FUR4, stronger effect = lower value",0.907 (inactive)
same,normalized growth,"locus YBR023C, strain chs3, stronger effect = lower value",0.533 (active)
same,normalized growth,"locus YBR171W, strain sec66, stronger effect = lower value",0.938 (inactive)
same,normalized growth,"locus YBR229C, strain ROT2, stronger effect = lower value",0.903 (active)
same,normalized growth,"locus YBR231C, strain swc5, stronger effect = lower value",0.53 (active)
same,normalized growth,"locus YBR279W, strain paf1, stronger effect = lower value",0.699 (active)
same,normalized growth,"locus YCL011C, strain gbp2, stronger effect = lower value",0.745 (active)
same,normalized growth,"locus YCL016C, strain dcc1, stronger effect = lower value",0.722 (active)
same,normalized growth,"locus YCL029C, strain bik1, stronger effect = lower value",0.502 (active)
same,normalized growth,"locus YCL061C, strain MRC1, stronger effect = lower value",0.84 (active)
same,normalized growth,"locus YCL069W, strain vba3, stronger effect = lower value",0.855 (active)
same,normalized growth,"locus YCR088W, strain abp1, stronger effect = lower value",0.895 (active)
same,normalized growth,"locus YDL005C, strain med2, stronger effect = lower value",0.986 (inactive)
same,normalized growth,"locus YDL035C, strain GPR1, stronger effect = lower value",0.681 (active)
same,normalized growth,"locus YDL040C, strain nat1, stronger effect = lower value",0.868 (active)
same,normalized growth,"locus YDL074C, strain BRE1, stronger effect = lower value",0.541 (active)
same,normalized growth,"locus YDL101C, strain DUN1, stronger effect = lower value",0.598 (active)
same,normalized growth,"locus YDL185W, strain tfp1, stronger effect = lower value",0.835 (active)
same,normalized growth,"locus YDL192W, strain arf1, stronger effect = lower value",0.558 (active)
same,normalized growth,"locus YDR001C, strain nth1, stronger effect = lower value",0.96 (inactive)
same,normalized growth,"locus YDR069C, strain doa4, stronger effect = lower value",0.521 (active)
same,normalized growth,"locus YDR101C, strain arx1, stronger effect = lower value",0.749 (active)
same,normalized growth,"locus YDR137W, strain rgp1, stronger effect = lower value",0.496 (active)
same,normalized growth,"locus YDR150W, strain NUM1, stronger effect = lower value",0.778 (active)
same,normalized growth,"locus YDR159W, strain sac3, stronger effect = lower value",0.738 (active)
same,normalized growth,"locus YDR162C, strain NBP2, stronger effect = lower value",0.661 (active)
same,normalized growth,"locus YDR195W, strain ref2",0.876 (inactive)
same,normalized growth,"locus YDR297W, strain sur2, stronger effect = lower value",0.746 (active)
same,normalized growth,"locus YDR318W, strain mcm21, stronger effect = lower value",0.651 (active)
same,normalized growth,"locus YDR334W, strain swr1, stronger effect = lower value",0.574 (active)
same,normalized growth,"locus YDR335W, strain msn5, stronger effect = lower value",0.784 (active)
same,normalized growth,"locus YDR388W, stronger effect = lower value",0.538 (active)
same,normalized growth,"locus YDR392W, strain spt3, stronger effect = lower value",0.695 (active)
same,normalized growth,"locus YDR502C, strain sam2, stronger effect = lower value",0.561 (active)
same,normalized growth,"locus YEL003W, strain gim4, stronger effect = lower value",0.697 (active)
same,normalized growth,"locus YEL037C, strain rad23, stronger effect = lower value",0.767 (active)
same,normalized growth,"locus YEL061C, strain CIN8 (second series), stronger effect = lower value",0.917 (inactive)
same,normalized growth,"locus YEL061C, strain CIN8, stronger effect = lower value",0.753 (active)
same,normalized growth,"locus YER015W, strain faa2, stronger effect = lower value",0.583 (active)
same,normalized growth,"locus YER016W, strain bim1, stronger effect = lower value",0.818 (active)
same,normalized growth,"locus YER110C, stronger effect = lower value",0.971 (inactive)
same,normalized growth,"locus YER111C, strain swi4, stronger effect = lower value",0.436 (active)
same,normalized growth,"locus YER155C, strain BEM2 (second series), stronger effect = lower value",0.745 (active)
same,normalized growth,"locus YER155C, strain BEM2, stronger effect = lower value",0.74 (active)
same,normalized growth,"locus YER167W, strain BCK2, stronger effect = lower value",0.799 (active)
same,normalized growth,"locus YFR010W, strain ubp6, stronger effect = lower value",0.713 (active)
same,normalized growth,"locus YGL078C, strain dbp3, stronger effect = lower value",0.976 (inactive)
same,normalized growth,"locus YGL086W, strain mad1, stronger effect = lower value",0.583 (active)
same,normalized growth,"locus YGL167C, strain pmr1, stronger effect = lower value",0.653 (active)
same,normalized growth,"locus YGL173C, strain kem1, stronger effect = lower value",0.417 (active)
same,normalized growth,"locus YGL227W, strain vid30, stronger effect = lower value",1 (inactive)
same,normalized growth,"locus YGL240W, strain doc1, stronger effect = lower value",0.923 (inactive)
same,normalized growth,"locus YGL248W, strain PDE1, stronger effect = lower value",0.649 (active)
same,normalized growth,"locus YGL253W, strain hxk2, stronger effect = lower value",0.768 (active)
same,normalized growth,"locus YGR078C, strain PAC10, stronger effect = lower value",0.616 (active)
same,normalized growth,"locus YGR135W, strain pre9, stronger effect = lower value",0.559 (active)
same,normalized growth,"locus YGR252W, strain gcn5, stronger effect = lower value",0.588 (active)
same,normalized growth,"locus YHR013C, strain ard1, stronger effect = lower value",0.563 (active)
same,normalized growth,"locus YHR027C, strain rpn1, stronger effect = lower value",0.539 (active)
same,normalized growth,"locus YHR030C, strain SLT2, stronger effect = lower value",0.41 (active) and 0.994 (inactive)
same,normalized growth,"locus YHR079C, strain IRE1 (second series), stronger effect = lower value",0.824 (active)
same,normalized growth,"locus YHR079C, strain IRE1, stronger effect = lower value",0.978 (inactive)
same,normalized growth,"locus YHR094C, strain hxt1, stronger effect = lower value",0.964 (inactive)
same,normalized growth,"locus YHR129C, strain ARP1, stronger effect = lower value",0.603 (active)
same,normalized growth,"locus YHR142W, strain chs7, stronger effect = lower value",0.563 (active)
same,normalized growth,"locus YHR200W, strain rpn10, stronger effect = lower value",0.712 (active)
same,normalized growth,"locus YIL066C, strain RNR3, stronger effect = lower value",0.669 (active)
same,normalized growth,"locus YIL073C, strain SPO22, stronger effect = lower value",0.546 (active)
same,normalized growth,"locus YIL125W, strain kgd1, stronger effect = lower value",0.956 (inactive)
same,normalized growth,"locus YIR030C, strain dcg1, stronger effect = lower value",0.776 (active)
same,normalized growth,"locus YJL092W, strain hpr5, stronger effect = lower value",0.861 (active)
same,normalized growth,"locus YJL095W, strain BCK1 (second series), stronger effect = lower value",0.675 (active)
same,normalized growth,"locus YJL095W, strain BCK1, stronger effect = lower value",0.28 (active) and 0.983 (inactive)
same,normalized growth,"locus YJL115W, strain asf1, stronger effect = lower value",0.912 (inactive)
same,normalized growth,"locus YJL129C, strain trk1, stronger effect = lower value",0.898 (inactive)
same,normalized growth,"locus YJL134W, strain LCB3, stronger effect = lower value",0.823 (active)
same,normalized growth,"locus YJL154C, strain vps35, stronger effect = lower value",0.864 (active)
same,normalized growth,"locus YJL164C, strain tpk1, stronger effect = lower value",0.679 (active)
same,normalized growth,"locus YJL166W, strain qcr8, stronger effect = lower value",0.73 (active)
same,normalized growth,"locus YJL168C, strain set2, stronger effect = lower value",0.898 (active)
same,normalized growth,"locus YJL187C, strain SWE1 (second series), stronger effect = lower value",0.493 (active)
same,normalized growth,"locus YJL187C, strain SWE1, stronger effect = lower value",0.742 (active)
same,normalized growth,"locus YJR043C, strain POL32, stronger effect = lower value",0.596 (active)
same,normalized growth,"locus YJR066W, strain TOR1, stronger effect = lower value",0.974 (inactive)
